Experimental data from PubChem BioAssay AID2314 (National Center for Advancing Translational Sciences (NCATS), 2010).
Hit rate of the full screen: of about 300,000 compounds, about 37,000 (12%) were called active. For the sample, actives were picked, then their nearest neighbours and some compounds at random. A number with no mark means an inactive call. Rule as the data show it: active = max response mostly above about 13% (no sharp cut-off); inactive = mostly below about 14%.

experiment: Cycloheximide Counterscreen for Small Molecule Inhibitors of Shiga Toxin; conditions: cell reporter, cycloheximide protein synthesis inhibition counterscreen; hits give high values; also: read at 38.3 µM for the half of the compounds with a filed dose; 0% is about no effect

| SMILES | max response |
| --- | --- |
| Cn1c(CN2CCOCC2)nc2cc(NC(=O)c3ccc(Cl)cc3)ccc21 | 32.5% (active) |
| Cc1cccc(OCC(=O)Nc2ccccc2F)c1 | 44.1% (active) |
| CC(=O)NC(CC(=O)O)c1ccc(F)cc1 (stereo not drawn) | -1.3% |
| O=C(C1CCCO1)N1CCN(C(=S)Nc2cccc(Cl)c2)CC1 (stereo not drawn) | 2.71% |
| CCC(C(=O)NC1CCCC1)N(C(=O)Cn1nnc(-c2ccc(C)o2)n1)c1ccc(OC)c(OC)c1 (stereo not drawn) | -5.67% |
| c1cc(-c2nn[nH]n2)ccc1CN1CCCCC1 | -1.37% |
| NC(=O)c1c(NC(=O)CSc2nc(N)cc(=O)[nH]2)sc2c1CCCC2 | -0.688% |
| COc1ccc(CCNc2nc3ccc(C)cc3n3cnnc23)cc1OC | -4.65% |
| COC(=O)/C=C\C(=O)Nc1cccc([N+](=O)[O-])c1 | 58% (active) |
| Cc1ccc(C(=O)c2coc3ccc(O)c(CN(C)C)c23)cc1 | -0.656% |
| COc1ccc(CCNCc2c(-c3ccccc3)n(C)c3ccccc23)cc1 | -3.43% |
| Cn1c(=O)c2ccccc2n(CC(=O)Nc2ccc3c(c2)OCCO3)c1=O | -8.73% |
| Cc1nn(-c2ccc([N+](=O)[O-])cc2)c(N)c1-c1ccccc1 | 38.2% (active) |
| Cc1ccc(NC(=O)[C@H](Cc2ccccc2)NC(=O)C2CCNCC2)cc1 | -1.28% |
| CCCCC1S/C(=N/N=C/c2cccs2)NC1=O (stereo not drawn) | -2.78% |
| COc1ccc(C)cc1NC(=O)C(Sc1ccccc1)c1ccccc1 (stereo not drawn) | -3.77% |
| COc1ccccc1Cc1nc(-c2ccc(C)cc2)no1 | 35.3% (active) |
| Clc1ccccc1-c1cc(COc2ccc3ccccc3c2)no1 | 6.98% |
| CCCn1nnnc1NCc1ccc(OC)cc1 | -1.31% |
| COc1cc(OC)cc(-c2nc(=S)n3ccsc3n2)c1 | -1.36% |
| CCC1CCCCN1C(=S)Nc1ccc(S(=O)(=O)Nc2ncccn2)cc1 (stereo not drawn) | -2.13% |
| Cc1cc(NC(=O)c2cnn3cccnc23)n(-c2ccccc2)n1 | 0.387% |
| COc1ccc(/C=C/C(=O)c2ccc(NS(=O)(=O)c3ccc(C)cc3)cc2)cc1O | -1.98% |
| CCOC(=O)c1cn[nH]c1NC(=S)Nc1ccccc1 | 67.1% (active) |
| Brc1ccc(-c2nn[nH]n2)cc1 | 9.02% |

| SMILES | max response |
| --- | --- |
| CC(NC(=O)c1ccc(N2CCNCC2)c([N+](=O)[O-])c1)C12CC3CC(CC(C3)C1)C2 (stereo not drawn) | -1.62% |
| OC(COc1ccc2ccccc2c1)CN1CCOCC1 (stereo not drawn) | 24% (active) |
| Cc1ccc(NS(=O)(=O)c2ccc3c(c2)NC(=O)CO3)cc1 | -9.63% |
| COc1cccc(NC(=S)NCc2ccccn2)c1 | 72.3% (active) |
| COc1ccc(-c2nc3n(c2Br)CCC3)cc1 | 45.3% (active) |
| Cc1ccc(-n2c(O)c(C=Nc3ccc(S(=O)(=O)Nc4ncccn4)cc3)c3ccccc3c2=O)cc1C | 9.64% |
| Cc1cc(C)c2nc3nc(C)cc(C)c3c(N)c2c1 | 15.1% (active) |
| CNC(=O)c1ccc(NC(=O)c2cccc(C(F)(F)F)c2)cc1 | 8.58% |
| CN(C)CCNc1ccc(-c2n[nH]c(=O)c3ccccc23)cc1[N+](=O)[O-] | -2.5% |
| COC(=O)c1sccc1NC(=O)c1csc2c1CCCC2 | 11.4% |
| COc1ccc(-n2c(-c3ccc(OC)c(OC)c3)n[nH]c2=S)cc1 | -1.61% |
| CC1(C)CC(=O)CC2(C1)NCC(c1ccccc1Cl)c1c2[nH]c2ccccc12 (stereo not drawn) | 2.51% |
| Cc1ccc(C(=O)c2c(NC(=O)c3ccncc3)sc3c2CCCC3)cc1 | -4.15% |
| O=[N+]([O-])c1cccc(Nc2c3ccccc3nc3ccccc23)c1 | 4.55% |
| CC1CN(S(=O)(=O)c2ccccc2)C(C)CN1S(=O)(=O)c1ccccc1 (stereo not drawn) | -3.63% |
| O=C(CN1CCN(c2nc(-c3ccccc3)cs2)CC1)NCc1ccc2c(c1)OCO2 | -2.7% |
| O=C(CCC1CCCN(C(=O)Cc2ccc(F)cc2)C1)N1CCN(c2ccccn2)CC1 (stereo not drawn) | -1.12% |
| CC(C)(c1ccccc1)c1ccc(OCCN2CCCC2)cc1 | 2.15% |
| Cc1ccc(O)c(/C=N/NC(=O)COc2ccc3c(C)cc(=O)oc3c2)c1 | -8.1% |
| O=C(O)/C=C/c1cn(Cc2ccccc2)nc1-c1cccs1 | 0.958% |
| O=C(NC1CCCC1)C(c1ccc(N2CCOCC2)cc1)N(C(=O)c1ccco1)c1ccccc1F (stereo not drawn) | -1.28% |
| Cc1ccc(S(=O)(=O)c2ccc(Oc3ccccc3)cc2)cc1 | -0.97% |
| Nc1nonc1-c1noc(-c2ccc(Br)o2)n1 | 1.8% |
| C=CCn1c(SCCOc2ccc(OC)cc2)nnc1C(NC(=O)c1ccc(OC)cc1)C(C)C (stereo not drawn) | -2.43% |
| Cc1nnc(SCC(=O)N/N=C/c2cn(-c3ccccc3)nc2-c2ccc(F)cc2)n1-c1ccccc1 | 10.2% |

| SMILES | max response |
| --- | --- |
| Cc1[nH][nH]c(=O)c1C(c1ccc2c(c1)OCO2)c1c(C)[nH][nH]c1=O | -0.172% |
| CN(C)S(=O)(=O)Oc1ccccc1C(=O)Nc1ccccc1Cl | -4.26% |
| Cc1cc(C)n(S(=O)(=O)c2cccc([N+](=O)[O-])c2)n1 | 0.92% |
| N/C(=N\OC(=O)CCc1ccccc1)c1ccc(Cl)cc1 | 24.7% (active) |
| COc1ccc(C2=NN(C(=O)c3cccnc3)C(c3ccccc3)C2)cc1 (stereo not drawn) | -5.54% |
| Cc1ccc(CCN2CC(C(=O)NCCc3ccccc3)CC2=O)cc1 (stereo not drawn) | 20.4% |
| O=C(C1CCCO1)N1CCN(C(=S)NC2CC2)CC1 (stereo not drawn) | -1.72% |
| CCc1ccc(CNC(=O)C2CC(=O)N(CCc3ccc(C)cc3)C2)cc1 (stereo not drawn) | 0.654% |
| COC(=O)CCc1ccccc1S(=O)(=O)N(CCC(=O)OC)Cc1ccccc1 | -11% |
| CC(C)OCCCNC(=S)N1CCC(C(=O)c2ccc3c(c2)OCCO3)CC1 | -2.67% |
| COC(=O)CSc1nnc(-c2cccnc2)o1 | 12.2% |
| CCCCCc1ccc(-c2ccc(C(=O)O)cc2)nc1 | 79.8% (active) |
| CCCC1=Nc2cc(C(=O)NCCN3CCCC3)ccc2Sc2ccccc21 | -5.31% |
| CN(c1ccccc1)S(=O)(=O)c1cccc(NC(=O)Cc2c(F)cccc2Cl)c1 | 10.4% |
| COc1cccc(OCc2cc(/C=N/NC(=O)c3nc(Cl)c(Cl)c(N)c3Cl)ccc2OC)c1 | -1.62% |
| Cc1ccc(CSc2nnc(-c3cnccn3)n2C)cc1 | 10.9% (active) |
| CCNc1nc(NC(C)C)nc(N2CC(=O)N(CC(=O)OCC)C2=N)n1 | -5.32% |
| CC(C)CCNC(=O)C(C)N(C(=O)Cn1nnc(-c2ccc(F)cc2)n1)C1CCCC1 (stereo not drawn) | -1.9% |
| O=C(Nc1ccnc(-c2ccncc2)n1)c1cccs1 | -2.6% |
| O=C(CCN1c2ccccc2Sc2ccccc21)Nc1ccccc1 | 9.13% |
| CC(=O)c1cc(C#N)c(SCC(=O)Nc2nccs2)nc1C | 24.6% (active) |
| O=C1/C(=C/c2ccc(F)cc2)SC(=S)N1CCCC(=O)N1CCCCC1CCO (stereo not drawn) | 0.37% |
| C=CCNC(=O)c1ccccc1SCc1c(C)noc1C | -1.93% |
| O=C(CSc1nnc(-c2ccccc2O)o1)NC1CCCCC1 | -5.38% |
| COc1ccc(CN2CCC(n3nccc3NC(=O)CCCc3ccccc3)CC2)cc1C | -6.15% |

| SMILES | max response |
| --- | --- |
| COc1ccc2oc(=N)c(C(=O)Nc3ccc(Br)cc3)cc2c1 | -2.54% |
| CCc1nonc1NC(=O)c1oc2ccc(Cl)cc2c1C | -1.57% |
| Cc1cc2c(s1)c1cnn(Cc3c(F)cccc3Cl)c(=O)c1n2C | 4.69% |
| Nc1nc(NCCCN2CCOCC2)nc(Nc2ccccc2)c1[N+](=O)[O-] | -2.59% |
| COc1ccccc1N1CCN(/N=C\C(Br)=C\c2ccccc2)CC1 | 21.4% |
| O=C(NCCc1ccccc1)Oc1ccc(Cl)cc1 | 48.1% (active) |
| O=C(NC1CCCCC1)c1cc(C2CC2)on1 | 40.8% (active) |
| CC(C)OCCCNC(=O)c1ccc(C2SCC(=O)N2Cc2ccco2)cc1 (stereo not drawn) | -3.14% |
| COc1ccc(C2=NOC3(CC(=O)N(c4ccc(C)cc4)C3=O)C2)cc1 (stereo not drawn) | 14.2% |
| CN(CC(=O)O)S(=O)(=O)c1ccc2oc3ccccc3c2c1 | 1.18% |
| CCOc1cc(NC(=S)NCCCN(C)C)c(OCC)cc1NC(=O)C1CC1 | -1% |
| Cc1cc2cc(CNC(=O)c3ccc(S(=O)(=O)N4CCOCC4)cc3)ccc2[nH]1 | -2.1% |
| C#CC(CCN1CCCCC1)(OC)c1ccccc1 (stereo not drawn) | -1.93% |
| COc1ccc([N+](=O)[O-])cc1-c1nc2ccccc2nc1-c1ccccc1 | -2.38% |
| COC(=O)c1ccccc1NC(=O)c1ccc(C#N)cc1 | 14.4% |
| CCOc1ccc(-n2c(N)c(C(=O)NCC3CCCO3)sc2=S)cc1 (stereo not drawn) | -1.47% |
| O=C(CSc1ccccc1)Nc1nnc(/C=C/c2ccccc2)s1 | 0.905% |
| FC(F)(F)C1CCCN(c2nsc3ccccc23)C1 (stereo not drawn) | -4.78% |
| O=S1(=O)CCOC[C@H](CC2CCCCC2)N1Cc1ccc(F)cc1 | 17.1% (active) |
| CCOC(=O)c1csc(NC(=O)c2ccc(S(=O)(=O)N3CCCC3)cc2)n1 | -1.54% |
| CCCc1cc(=S)n2c([nH]c3ccccc32)c1C#N | 9.34% |
| COc1cccc(CC2(CO)CCCN(Cc3nc(-c4cccs4)oc3C)C2)c1 (stereo not drawn) | 1.79% |
| COc1ccc(/C=C(/NC(=O)c2ccco2)C(=O)Nc2ccc(C(C)=O)cc2)cc1 | 2.87% |
